This is an account of results in PubChem BioAssay.

Active and inactive are the calls of the source.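 How the source made its calls, unless noted: active means compounds lowering colon cancer cell viability after pretreatment blocking the GSK3B kinase; inactive means the rest.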

The nature of assay [1]: Wnt pathway potentiators raising nuclear beta-catenin – imaging, WNT3A-conditioned medium, mouse C2C12, NPC library, primary screen (AID 1117326; in the data active means nuclear beta-catenin stimulation mostly above about 4.2%, no sharp cut-off; inactive means mostly below about 10%; further: reference of the scale not given here). The note with it: stronger effect = higher value.
Assay [2] in a line: stimulators of insulin release from INS-1E, primary screen, cell-based, 5 mM glucose, NPC library (AID 1117329;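 active means compound raises insulin release from rat beta cells at 5 mM glucose, no numeric limit stated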; further: reference of the scale not given here). Conditions: rat INS-1E insulin secretion, at 10 µM, stronger effect = higher value.
Assay [3] can be described thus: growth inhibition of GSK3B-pretreated HCT116 cells – cell-based, CellTiter-Glo, 0.2 to 20 µM (AID 1117336). The note with it: HCT116 viability after GSK3B inhibitor, at 20 µM, stronger effect = higher value. A general note: ATP-based viability assays read luminescence as a measure of living cells.
Assay [4] in a line: inhibition of endothelial tube formation, primary screen, imaging, VEGF stimulated, CD31 staining, tube area, NPC library (AID 1117340;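 active means compound that reduces growth-factor-driven endothelial tube area in a mixed cell culture, no cutoff stated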). The note with it: VEGF-stimulated ADSC/ECFC co-culture, at 10 µM, stronger effect = higher value.
Assay [5] is described as follows: GLP1 release stimulators, primary, NCI-H716, NPC library (AID 1117341;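 active means compound raises GLP1 secretion from the human gut endocrine cells, with no numeric limit stated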; further: reference of the scale not given here). The note with it: NCI-H716 cells, at 10 µM, stronger effect = higher value.
Assay [6] in a line: HCT116 colon cancer cell growth inhibition, primary screen, CellTiter-Glo luminescence, NPC library (AID 1117342;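 active means compounds that lower survival of HCT116 colon cancer cells in the luminescence readout, no numeric limit stated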). Conditions: at 20 µM (top of the series).
A short description of assay [7]: reduced SW480 viability measured with CellTiter-Glo, NPC library, primary (AID 1117343;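 active means compounds that lower viability of the colon cancer cells in the luminescence readout, with no numeric limit stated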). Conditions: CellTiter-Glo luminescence; at 20 µM (top of the series).
A short description of assay [8]: NPC library primary testing for decreased DLD-1 cell viability via CellTiter-Glo (AID 1117346;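 active means compounds that lower survival of DLD-1 colon cancer cells in the luminescence readout, no cutoff given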). The note with it: DLD-1 viability, CellTiter-Glo luminescence; at 20 µM (top of the series).

Take `CC(C)(C)C1CCC(CC2=C(O)c3ccccc3C(=O)C2=O)CC1` (configuration not stated): the nuclear beta-catenin stimulation is 2% (inactive) in assay [1] (at 10 µM) and -0.5% in assay [1] (stimulation, at 2 µM). In addition, the insulin secretion stimulation in assay [2] was -0.2% (inactive). The viability decrease in assay [3] is 110% (active). Moreover, in assay [4], the tube area decrease is 109% (active). Also, the GLP1 secretion stimulation in assay [5] is 5.8% (inactive). For the same compound, the inhibition of viability in assay [6] is 106% (active). In addition, the results for the viability decrease (inhibition) in assay [7] and in assay [8] were 140% (active) and 98.4% (active), respectively.
As to `CCS(=O)(=O)c1ccc(OC)c(C(=O)OC)c1`, the nuclear beta-catenin stimulation is -0.3% (inactive) in assay [1] (at 10 µM) and -1.7% in assay [1] (stimulation, at 2 µM). For the same compound, the insulin secretion stimulation in assay [2] was 0.9% (inactive). In addition, the viability decrease in assay [3] was -5.9% (inactive). For the same compound, in assay [4], the tube area decrease was -10% (inactive). The GLP1 secretion stimulation in assay [5] was 1% (inactive). Further, in assay [6], the inhibition of viability was 7.3% (inactive). For the same compound, the viability decrease (inhibition) in assay [7] is -1.8% (inactive); in assay [8], 8.8% (inactive).
In the case of `CN[C@H](CC(C)C)C(=O)N[C@H]1C(=O)N[C@@H](CC(N)=O)C(=O)N[C@H]2C(=O)N[C@H]3C(=O)N[C@H](C(=O)N[C@H](C(=O)O)c4cc(O)cc(O)c4-c4cc3ccc4O)[C@H](O)c3ccc(c(Cl)c3)Oc3cc2cc(c3O[C@@H]2OC(CO)[C@@H](O)[C@H](O)[C@@H]2O[C@H]2C[C@](C)(N)[C@H](O)[C@H](C)O2)Oc2ccc(cc2Cl)[C@H]1O` (some centres not stated), the nuclear beta-catenin stimulation was -0.7% (inactive) in assay [1] (at 10 µM) and 2.4% in assay [1] (stimulation, at 2 µM). Further, the insulin secretion stimulation in assay [2] is -0.1% (inactive). Besides, the viability decrease in assay [3] was -6.3% (inactive). Moreover, the tube area decrease in assay [4] was 7.3% (inactive). In assay [5], the GLP1 secretion stimulation is -0.9% (inactive). In addition, the inhibition of viability in assay [6] is -1.3% (inactive). The figures for the viability decrease (inhibition) in assay [7] and in assay [8] were 5% (inactive) and -10% (inactive), respectively.
For `CC(C)(C)C(=O)OCOC(=O)C1N2C(=O)CC2S(=O)(=O)C1(C)C` (configuration not stated), the nuclear beta-catenin stimulation was -1.1% (inactive) in assay [1] (at 10 µM) and 1% in assay [1] (stimulation, at 2 µM). In assay [2], the insulin secretion stimulation is 1.4% (inactive). Also, the viability decrease in assay [3] was 10.9% (inactive). Further, the tube area decrease in assay [4] is -21.6% (inactive). In addition, in assay [5], the GLP1 secretion stimulation was -1.3% (inactive). In addition, the inhibition of viability in assay [6] is -4.1% (inactive). The viability decrease (inhibition) in assay [7] was -22.3% (inactive); in assay [8], 4% (inactive).
Regarding `CC[N+](CC)(CC)CCOC(=O)C(C1CCCC1)C1CCCC1`, the nuclear beta-catenin stimulation in assay [1] (at 10 µM) was 1.2% (inactive); in assay [1] (stimulation, at 2 µM), 2%. In assay [2], the insulin secretion stimulation was 0.5% (inactive). The viability decrease in assay [3] was 28.7% (inactive). In addition, the tube area decrease in assay [4] is 8.3% (inactive). Moreover, the GLP1 secretion stimulation in assay [5] was 1.6% (inactive). For the same compound, the inhibition of viability in assay [6] was 21.8% (inactive). The values for the viability decrease (inhibition) in assay [7] and in assay [8] were -14.4% (inactive) and 4.1% (inactive), respectively.
For the compound `CCc1oc2ccccc2c1C(=O)c1cc(I)c(O)c(I)c1`, the nuclear beta-catenin stimulation in assay [1] (at 10 µM) is 4.9% (inactive); in assay [1] (stimulation, at 2 µM), 0.4%. Further, in assay [2], the insulin secretion stimulation was -1.6% (inactive). Besides, the viability decrease in assay [3] was 98.7% (active). Also, in assay [4], the tube area decrease is 108% (active). Also, the GLP1 secretion stimulation in assay [5] was -3.6% (inactive). The inhibition of viability in assay [6] was 99% (active). The values for the viability decrease (inhibition) in assay [7] and in assay [8] were 101% (active) and 102% (active), respectively.
Regarding `Clc1ccccc1-c1nc(-c2ccncc2)no1`, the nuclear beta-catenin stimulation in assay [1] (at 10 µM) was -0.3% (inactive); in assay [1] (stimulation, at 2 µM), 0.5%. Moreover, the insulin secretion stimulation in assay [2] is -2.3% (inactive). Also, the viability decrease in assay [3] was 3.6% (inactive). Further, the tube area decrease in assay [4] is 23.5% (inactive). In addition, the GLP1 secretion stimulation in assay [5] was -2.9% (inactive). Moreover, in assay [6], the inhibition of viability was 18.1% (inactive). Also, the viability decrease (inhibition) was 8.4% (inactive) in assay [7] and -2.9% (inactive) in assay [8].
Consider `CCOC(=O)C(O)c1ccccc1` (configuration not stated), for which the nuclear beta-catenin stimulation was 1.9% (inactive) in assay [1] (at 10 µM) and 9.6% in assay [1] (stimulation, at 2 µM). In addition, the insulin secretion stimulation in assay [2] was 0% (inactive). Moreover, the viability decrease in assay [3] is -1.8% (inactive). Also, the tube area decrease in assay [4] was -9.7% (inactive). Moreover, the GLP1 secretion stimulation in assay [5] is 0.1% (inactive). Moreover, in assay [6], the inhibition of viability is 1.4% (inactive). Further, the viability decrease (inhibition) is -10% (inactive) in assay [7] and -2.3% (inactive) in assay [8].
For the compound `C[C@H](CCC(=O)O)[C@H]1CC[C@H]2[C@@H]3CC[C@@H]4C[C@H](O)CC[C@]4(C)[C@@H]3C[C@H](O)[C@]12C`, the nuclear beta-catenin stimulation in assay [1] (at 10 µM) was -0.7% (inactive); in assay [1] (stimulation, at 2 µM), -1.1%. In addition, the insulin secretion stimulation in assay [2] was 1% (inactive). Moreover, the viability decrease in assay [3] was 37.6% (inactive). Besides, the tube area decrease in assay [4] was 0% (inactive). In assay [5], the GLP1 secretion stimulation was -5% (inactive). The inhibition of viability in assay [6] is 57% (active). Moreover, the viability decrease (inhibition) in assay [7] was 35.7% (inactive); in assay [8] it was 9.8% (active).
`CC(=O)Nc1ccn(C2COC(COC(=O)c3ccccc3)O2)c(=O)n1` (configuration not stated): the nuclear beta-catenin stimulation was 8.2% (inactive) in assay [1] (at 10 µM) and -0.9% in assay [1] (stimulation, at 2 µM). Moreover, the insulin secretion stimulation in assay [2] was 1% (inactive). Besides, the viability decrease in assay [3] was 54% (active). Further, the tube area decrease in assay [4] was 100% (active). In addition, the GLP1 secretion stimulation in assay [5] was 1.2% (inactive). Besides, the inhibition of viability in assay [6] was 56.5% (active). In addition, the viability decrease (inhibition) is 26.9% (inactive) in assay [7] and 29.9% (inactive) in assay [8].
With `Cc1ccccc1N=Nc1ccc(N=Nc2c(O)ccc3ccccc23)c(C)c1`, the nuclear beta-catenin stimulation in assay [1] (at 10 µM) was 4.6% (inactive); in assay [1] (stimulation, at 2 µM) it was 5.4%. Besides, the insulin secretion stimulation in assay [2] was 1.7% (inactive). For the same compound, in assay [3], the viability decrease is 2.6% (inactive). In assay [4], the tube area decrease is 38.9% (inactive). In addition, in assay [5], the GLP1 secretion stimulation is -8.5% (inactive). Further, the inhibition of viability in assay [6] was 6.3% (inactive). The results for the viability decrease (inhibition) in assay [7] and in assay [8] were 17.9% (inactive) and 15.4% (inactive), respectively.
`O=C(O)Cc1ccccc1Oc1ccc(Cl)cc1Cl`: the nuclear beta-catenin stimulation in assay [1] (at 10 µM) was 0.5% (inactive); in assay [1] (stimulation, at 2 µM), 0.7%. Besides, the insulin secretion stimulation in assay [2] is 1.5% (inactive). The viability decrease in assay [3] was -7.6% (inactive). Further, the tube area decrease in assay [4] is 3.2% (inactive). The GLP1 secretion stimulation in assay [5] was 1% (inactive). Further, the inhibition of viability in assay [6] is -0.8% (inactive). Moreover, the viability decrease (inhibition) was -5% (inactive) in assay [7] and 5.9% (inactive) in assay [8].
Take `CC(NN)c1ccccc1` (configuration not stated): the nuclear beta-catenin stimulation was 1.9% (inactive) in assay [1] (at 10 µM) and -2.2% in assay [1] (stimulation, at 2 µM). Besides, the insulin secretion stimulation in assay [2] was 3.35% (inactive). Further, the viability decrease in assay [3] is 13.8% (inactive). For the same compound, in assay [4], the tube area decrease is -6.7% (inactive). The GLP1 secretion stimulation in assay [5] is -0.4% (inactive). The inhibition of viability in assay [6] was 9.9% (inactive). The viability decrease (inhibition) was 4.9% (inactive) in assay [7] and 14.8% (inactive) in assay [8].
